POLI inh: qHTS for Inhibitors of Polymerase Iota; DNA polymerase iota (Homo sapiens), Q9UNA4; Pol iota fluorescent replication assay, 10 min; Potency, µM (highest dose often 115 µM), hits mostly inhibitors; 390,000 tested, 1% active
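Fluorescent replication assay read twice, at 0 min and 10 min after adding 50 nM (final) substrate. Enzyme (10 nM) and compounds were first incubated 15 min at room temperature; enzyme-free buffer wells were negative controls.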
Pol kappa inh: qHTS for Inhibitors of Polymerase Kappa; AID 588579, 2011; purified Pol kappa, fluorescent DNA synthesis assay, 10 min; DNA polymerase kappa (Homo sapiens), Q9UBT6; Potency, µM (top dose mostly 107 µM), actives largely listed as inhibitors; 400,000 tested, 0.53% active
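Enzyme at 10 nM met test compounds for 15 min at room temperature. Substrate addition (50 nM final) began the reaction, which was monitored by fluorescence at 0 and 10 min.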
Pol eta inh: qHTS for Inhibitors of Polymerase Eta | recombinant Pol eta, fluorescent DNA replication assay | Potency, µM (doses to about 114 µM), most hits filed as inhibitors | 390,000 tested, 1.2% active
Target sequence (Q9Y253 whole entry, looked up): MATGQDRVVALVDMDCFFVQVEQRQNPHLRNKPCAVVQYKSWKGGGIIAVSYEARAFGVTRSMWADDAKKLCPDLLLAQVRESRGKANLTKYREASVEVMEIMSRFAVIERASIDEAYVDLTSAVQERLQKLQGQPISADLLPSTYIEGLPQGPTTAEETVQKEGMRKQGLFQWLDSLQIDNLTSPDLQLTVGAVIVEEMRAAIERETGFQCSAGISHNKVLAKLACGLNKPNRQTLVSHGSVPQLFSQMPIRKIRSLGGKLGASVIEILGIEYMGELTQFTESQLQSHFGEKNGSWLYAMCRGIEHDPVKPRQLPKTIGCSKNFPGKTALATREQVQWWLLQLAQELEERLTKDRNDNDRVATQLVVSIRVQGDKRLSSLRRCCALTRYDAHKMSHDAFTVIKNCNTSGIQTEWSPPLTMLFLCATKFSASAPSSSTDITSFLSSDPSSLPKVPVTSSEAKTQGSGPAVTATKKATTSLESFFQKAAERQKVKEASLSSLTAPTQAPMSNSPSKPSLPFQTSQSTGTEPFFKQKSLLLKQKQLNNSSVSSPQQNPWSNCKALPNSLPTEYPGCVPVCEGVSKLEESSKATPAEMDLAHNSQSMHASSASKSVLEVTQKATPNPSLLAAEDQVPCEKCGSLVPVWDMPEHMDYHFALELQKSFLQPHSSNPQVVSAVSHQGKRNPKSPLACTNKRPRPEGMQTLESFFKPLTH
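Pol eta at 10 nM preincubated with compounds 15 min at room temperature; reaction started with fluorescent substrate (50 nM final) and read kinetically at 0 and 10 min.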
Pol beta inh: qHTS Assay for Inhibitors of DNA Polymerase Beta; AID 485314, 2010; 340,000 tested, 1.3% active; P06746; Potency, µM (doses to about 114 µM), usual class: inhibitors; Pol beta primer extension/strand displacement, fluorescence kinetic
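10 nM enzyme + cpd, 15 min RT; start with substrate 50 nM final; read 0 min and after 10 min RT. Corrected, normalized data; 4-parameter Hill curve fit.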
WRN inhibitor: qHTS for Inhibitors of WRN Helicase; AID 651768, 2012; Bifunctional 3'-5' exonuclease/ATP-dependent helicase WRN (Homo sapiens), Q14191; WRN helicase unwinding, fluorescent forked duplex, kinetic; 360,000 tested, 0.46% active; Potency, µM (highest dose often 114 µM), usual class: inhibitors; also: nearly all actives have a fitted effect of over 55% in size
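WRN at 20 nM final preincubated with compound 15 min at room temperature; reaction started with 100 nM fluorophore/quencher forked duplex oligonucleotide and 2 mM ATP final. Unwinding followed kinetically by red fluorescence (ex 525, em 598 nm).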
FEN1 inh: qHTS Assay for the Inhibitors of Human Flap endonuclease 1 (FEN1); 390,000 tested, 0.35% active; P39748; Recombinant FEN1 flap cleavage, fluorescence, 15 min; Potency, µM (titrated, usually from 114 µM), usual class: inhibitors; also: nearly all actives have a fitted effect of over 65% in size
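In this screen, 50 nM flap DNA substrate was added to 10 nM FEN1 pretreated with compound for 15 min at room temperature; cleavage was followed with reads at 0 and 15 min, and Hill fitting gave concentration–response parameters.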
Hits are given with their value; – = inactive; ? = inconclusive; · = not tested or not shown; [ ] = another dose, or the depositor's remark. Rows were chosen to be rich in hits. Some 2.4% of all compounds tested hit in one or more screens of this group. Calls follow the shape of the dose curve; as a rule, active = well fitted curve in the direction sought with a large enough effect; inconclusive = small, poorly fitted or top-dose-only effect, or another doubt; inactive = no such curve, though single readings can be large; an effect the other way counts as inactive or inconclusive.

SMILES | POLI inh | Pol kappa inh | Pol eta inh | Pol beta inh | WRN inhibitor | FEN1 inh
CCc1ccc(N2C(=O)NC(=O)/C(=C/c3cccn3CCOc3ccc(C)cc3)C2=O)cc1 | ? | – | ? | – | – | –
O=C1NC(=O)N(c2ccc(Cl)cc2)C(=O)/C1=C/c1coc2ccc(O)cc2c1=O | ? | ? | ? | ? | ? | –
COc1cc2c(cc1OC)-c1c(OC)c(OC)cc3c1C(C2)N(C)CC3 (centres undefined) | 11µM | – | – | – | – | –
O=C(O)c1ccc(-n2c(O)c(/C=C3\C=Nc4ccccc43)c(=O)[nH]c2=O)cc1 | ? | – | 50µM | – | –[11.6 µM] | ?
CC[C@H](C)/C=C(C)/C=C/C1=CC2=C(Cl)C(=O)[C@](C)(OC(C)=O)C(=O)C2=CO1 | 50µM | 79µM | 20µM | · | 50µM | ?
O=C1/C(=C/c2ccc(N(CCCl)CCCl)cc2)Cc2ccccc21 | – | – | · | · | · | –
CN(C)c1ccc(C=C2C(=O)NC(=O)NC2=O)cc1[N+](=O)[O-] | – | – | – | – | ? | –
CC(C)C[C@H](NC(=O)[C@@H](N)Cc1ccccc1)C(=O)N[C@@H](Cc1ccccc1)C(=O)N[C@@H](CCC(N)=O)C(=O)N1CCC[C@H]1C(=O)N[C@@H](CCC(N)=O)C(=O)N[C@@H](CCCN=C(N)N)C(=O)N[C@@H](Cc1ccccc1)C(N)=O | · | – | · | · | · | ·
CC(=O)[C@H]1CC[C@H]2C3CC[C@H]4C[C@](C)(O)CC[C@]4(C)C3CC[C@]12C (some centres undefined) | · | – | · | · | · | ·
CCCCCC[C@H]1C(=O)O[C@H](C)[C@H](NC(=O)c2cccc(NC=O)c2O)C(=O)O[C@@H](C)[C@H]1OC(=O)CC(C)C | · | –[12 µM] | · | · | · | ·
CCOC(=O)C1CCN(/C=C2/C(=O)NC(=O)N(c3ccc(OCC)cc3)C2=O)CC1 | – | – | – | – | – | –
CC[C@@]1(O)C(=O)OCc2c1cc1n(c2=O)-c2cc3ccccc3nc2C1 | · | – | · | · | · | ·
COc1cc([C@@H]2c3cc4c(cc3[C@H](O)[C@H]3COC(=O)[C@@H]23)OCO4)cc(OC)c1OC | ? | – | · | · | · | –
CCOC(=O)Nc1ccc(NCc2ccc(F)cc2)nc1N | 4µM | – | 28µM | – | –[11.6 µM] | ?
O=c1c(O)c(-c2ccc(O)c(O)c2)oc2c(O)c(O)cc(O)c12 | · | 1.1µM | · | · | · | ·
CC(=O)O.CC(=O)O.[Cd] | · | 10µM | · | · | · | ·
COCCNC(=O)Cn1cc(/C=C2\C(=O)NC(=O)N(c3ccccc3F)C2=O)c2ccccc21 | 20µM | – | – | – | – | –
CCC(Oc1ccc(Cl)cc1)C(=O)OC1CC2CCC(C1)N2C (centres undefined) | · | –[19.4 µM] | · | · | · | ·
COc1cc(/C=C/[N+](=O)[O-])ccc1O | 32µM | – | – | – | – | ?
Cc1cc(C=C2C(=O)N(C)C(=S)N(C)C2=O)c(C)n1-c1ccncc1 | – | – | 35µM | ? | ? | ?
CN1C(=O)C(=CN2CCN(C(=O)c3ccco3)CC2)C(=O)N(C)C1=S | – | – | – | – | – | –
NC(=O)C1CCN(/C=C2\C(=O)NC(=O)N(Cc3ccco3)C2=O)CC1 | 20µM | 79µM | 18µM | ? | ? | ?
COC1C(OC(=O)c2ccc(C)[nH]2)C(O)C(Oc2ccc3c(O)c(NC(=O)c4ccc(O)c(CC=C(C)C)c4)c(=O)oc3c2Cl)OC1(C)C (centres undefined) | – | – | ? | 45µM | – | –
CN(C)CCN(C)CCc1ccc(Cl)c(Cl)c1 | · | –[19.4 µM] | · | · | · | ·
NC(=O)[C@H](Cc1ccccc1)NC(=O)[C@H](Cc1c[nH]c2ccccc12)NC(=O)[C@@H]1CCCN1C(=O)[C@@H](N)Cc1ccc(O)cc1 | · | – | · | · | · | ·
SMILES | POLI inh | Pol kappa inh | Pol eta inh | Pol beta inh | WRN inhibitor | FEN1 inh
Cc1cc(C)cc(N2C(=O)NC(=O)/C(=C\c3cccn3-c3ccc(Cl)cc3)C2=O)c1 | ? | – | 22µM | – | – | –
NCCCNCCCCNCCCNC(=O)Cc1ccc(O)cc1 | · | –[12 µM] | · | · | · | ·
Cc1cccn2c(=O)c(/C=C(\C#N)c3nc4ccccc4s3)c(Oc3ccc(F)cc3)nc12 | ? | – | 79µM | ? | · | ?
COc1ccc(/C=C2/C(=O)NC(=S)N(C3CC3)C2=O)cc1CN1C(=O)c2ccccc2C1=O | ? | – | ? | – | 14µM | –
CC1CC(Cl)CCC1C(=O)OC(C)(C)C (centres undefined) | · | – | · | · | · | ·
O=C(Nc1cccc(C(=O)Nc2cc(C(=O)Nc3ccc([S+](=O)([O-])[O-])c4cc([S+](=O)([O-])[O-])cc(SOOO)c34)ccc2F)c1)Nc1cccc(C(=O)Nc2cc(C(=O)Nc3ccc([S+](=O)([O-])[O-])c4cc([S+](=O)([O-])[O-])cc([S+](=O)([O-])[O-])c34)ccc2F)c1 | · | 0.06µM | · | · | · | ·
O=C1NC(=O)N(Cc2ccccc2)C(=O)/C1=C/c1cnn(-c2ccccc2)c1 | · | · | · | – | · | ·
CCC1OC2(C)C(O)C(/C=C/C=C/C=C/c3oc(=O)cc(OC)c3C)OC1(C)C2OC(C)=O (centres undefined) | · | – | · | · | · | ·
CCOc1cc(/C=C2/C(=O)NC(=O)N(c3ccc(CC)cc3)C2=O)ccc1OC(=O)c1cccs1 | – | – | 45µM | – | 50µM | –
CCN(CC)c1ccc(/C=C/[N+](=O)[O-])cc1 | ? | – | – | – | – | ?
O=[N+]([O-])c1cccc(O)c1 | – | – | – | · | – | –
CCOC(=O)CCN(SN(C)C(=O)Oc1cccc2c1OC(C)(C)C2)C(C)C | · | – | · | · | · | ·
O=c1[nH]c(=S)[nH]c(O)c1N=Nc1ccc(S(=O)(=O)N2CCc3ccccc32)cc1 | – | – | – | 79µM | – | –
COc1cc(C2c3cc4c(cc3C(OC(C)=O)[C@H]3COC(=O)C23)OCO4)cc(OC)c1OC (some centres undefined) | · | – | · | · | · | ·
CON(C)C(=O)Nc1ccc(Br)cc1 | · | – | · | · | · | ·
CN(C)C1C(=O)C(C(N)=O)=C(O)[C@@]2(O)C(=O)C3=C(O)c4c(O)cccc4[C@@](C)(O)C3[C@H](O)C12 (some centres undefined) | · | 10µM | · | · | · | ·
CCN1/C(=C\C=C\C2=[N+](CC)c3ccccc3C2(C)C)C(C)(C)c2ccccc21 | · | 18µM | – | 25µM | 45µM | 45µM
CCc1ccc(N2NC(=O)/C(=C/C=C/c3ccco3)C2=O)cc1 | 18µM | ? | ? | ? | ? | –
COC(C(=O)C(O)C(C)O)C1Cc2cc3cc(OC4CC(OC5CC(O)C(OC)C(C)O5)C(OC(C)=O)C(C)O4)c(C)c(O)c3c(O)c2C(=O)C1OC1CC(OC2CC(OC3CC(C)(O)C(OC(C)=O)C(C)O3)C(O)C(C)O2)C(O)C(C)O1 (centres undefined) | · | 21µM | · | · | · | ·

High-throughput results as filed in PubChem BioAssay.
